Laboratory results from the supplement of paper PMC11624193, “Coupling cellular drug-target engagement to downstream pharmacology with CeTEAM” (Nature Communications, 2024).
Structures can show the parent of a compound that is named as a salt. A number with no mark means an inactive call.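 How the source made its calls: active = log2 fold change beyond 2 SD from the library mean after excluding viability outliers; inactive = within 2 SD.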

target: PARP1 L713F-nLuc biosensor (HCT116) (UniProt P09874); experiment: PARP1 L713F-nLuc/akaLuc ratio relative to DMSO control (biosensor stabilization) (fold change); higher = more PARP1 biosensor stabilization (target engagement / stabilizer), active = hit call of the paper; conditions: stock concentration (mM; final µM = stock mM x 1): 10; 24 h
Sequence (P09874 whole entry L713F, looked up): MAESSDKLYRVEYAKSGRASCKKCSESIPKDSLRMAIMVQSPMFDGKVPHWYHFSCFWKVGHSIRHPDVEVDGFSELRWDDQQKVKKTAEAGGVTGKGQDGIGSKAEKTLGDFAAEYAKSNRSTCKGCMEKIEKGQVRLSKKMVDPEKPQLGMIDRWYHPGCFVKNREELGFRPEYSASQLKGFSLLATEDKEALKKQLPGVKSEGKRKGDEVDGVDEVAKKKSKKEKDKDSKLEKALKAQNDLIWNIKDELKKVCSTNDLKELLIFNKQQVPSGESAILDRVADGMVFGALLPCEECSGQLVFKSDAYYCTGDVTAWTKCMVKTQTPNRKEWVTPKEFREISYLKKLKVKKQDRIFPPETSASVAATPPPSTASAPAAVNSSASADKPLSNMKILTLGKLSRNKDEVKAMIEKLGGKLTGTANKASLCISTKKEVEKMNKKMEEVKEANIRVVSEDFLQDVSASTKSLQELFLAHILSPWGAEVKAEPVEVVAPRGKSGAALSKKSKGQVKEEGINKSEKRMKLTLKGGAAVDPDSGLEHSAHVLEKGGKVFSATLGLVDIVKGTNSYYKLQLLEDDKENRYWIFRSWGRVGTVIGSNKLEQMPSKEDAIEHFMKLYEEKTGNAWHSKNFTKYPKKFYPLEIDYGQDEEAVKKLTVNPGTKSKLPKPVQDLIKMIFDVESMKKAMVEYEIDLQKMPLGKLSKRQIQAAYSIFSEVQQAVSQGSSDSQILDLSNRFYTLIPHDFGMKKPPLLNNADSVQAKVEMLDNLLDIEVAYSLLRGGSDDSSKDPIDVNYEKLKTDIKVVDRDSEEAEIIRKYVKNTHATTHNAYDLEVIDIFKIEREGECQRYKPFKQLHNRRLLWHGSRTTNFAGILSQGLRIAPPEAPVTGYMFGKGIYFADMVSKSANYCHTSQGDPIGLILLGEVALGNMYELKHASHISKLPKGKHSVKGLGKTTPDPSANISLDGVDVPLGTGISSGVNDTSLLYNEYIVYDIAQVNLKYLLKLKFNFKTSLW

| SMILES | PARP1 L713F-nLuc/akaLuc ratio |
| --- | --- |
| COC(=O)c1cccc(NC(=O)NC2CCN(c3ccnc(Nc4ccc(F)cc4)n3)C2)c1 (stereo unspecified) | 1.07 |
| C[C@@H]1CCN(C(=O)CC#N)C[C@@H]1N(C)c1ncnc2[nH]ccc12 [Tofacitinib (citrate)] | 0.775 |
| NC(=O)[C@H](CCCN=C(N)CCl)NC(=O)c1ccccc1 [Cl-amidine (hydrochloride)] | 0.914 |
| CN1CCN(c2cccc(Nc3nc4c(-c5ccc(S(C)(=O)=O)cc5)cccn4n3)c2)CC1 | 0.968 |
| CO[C@H]1C[C@@H]2CC[C@@H](C)[C@@](O)(O2)C(=O)C(=O)N2CCCC[C@H]2C(=O)O[C@H]([C@H](C)C[C@@H]2CC[C@@H](OC(=O)C(C)(CO)CO)[C@H](OC)C2)CC(=O)[C@H](C)/C=C(\C)[C@@H](O)[C@@H](OC)C(=O)[C@H](C)C[C@H](C)/C=C/C=C/C=C/1C | 0.565 |
| CC1(C)c2cccc(C(=O)NO)c2CN1c1cnc(C(F)(F)F)cn1 | 0.913 |
| NC(=O)c1ccccc1Nc1ccccc1 | 0.795 |
| NC(=O)c1cccc2cn(-c3ccc([C@@H]4CCCNC4)cc3)nc12 [Niraparib (hydrochloride)] | 4.39 (active) |
| COc1cc2c(Nc3ccc(NC(=O)c4ccccc4)cc3)ncnc2cc1OCCCN1CCOCC1 | 0.809 |
| CCS(=O)(=O)N1CCN(c2ccc(Nc3ncc(C(N)=O)c(NC4CC4)n3)cc2)CC1 [Cerdulatinib] | 1.82 |
| COc1cc(/C=C/C(=O)O[C@H]2CC[C@]34C[C@]35CC[C@]3(C)[C@@H]([C@H](C)CCC=C(C)C)CC[C@@]3(C)[C@@H]5CC[C@H]4C2(C)C)ccc1O [γ-Oryzanol] | 1.11 |
